Common to all, as to assay: HT-SELEX; high values mean tight binding
What all share (details): protein: recombinant; vector His6-GST; dsDNA, one strand shown

One experiment concerns the target T1, SALL4 ZFC4 WT (HT-SELEX) (Mus musculus, UniProt Q8BX22 870-940).
T1 sequence: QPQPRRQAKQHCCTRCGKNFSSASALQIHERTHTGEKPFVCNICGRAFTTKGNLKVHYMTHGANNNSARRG
An outline of the steps:
(§1)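 Residues 870–940 of mouse SALL4, forming zinc finger cluster 4, were expressed recombinantly, purified, and 1 µg was incubated with library DNA (1.5 µg first cycle, 200 ng later) in 100 µl of 10 mM Tris–HCl pH 7.5, 50 mM NaCl, poly(dI-dC) and DTT for 10 min at room temperature. Washed Ni2+ bead-captured complexes were PCR-amplified and reselected for up to 6 cycles in triplicate, and the products were sequenced on MiSeq and scanned for 6-mers. Binding signal is the fold change in each canonical k-mer's read fraction compared with the initial random library.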

The target in experiment [1] is T2, SALL4 ZFC4 R900W (HT-SELEX) (Mus musculus, UniProt Q8BX22 870-940, R900W).
T2 sequence: T1 sequence with R31W
An outline of the steps:
as §1

Experiment [2] concerns the target T3, SALL4 ZFC4 G921D (HT-SELEX) (Mus musculus, UniProt Q8BX22 870-940, G921D).
T3 sequence: T1 sequence with G52D
The gist of the method: as §1

Positions count from the first letter of the chain named.

For CATATG, the binding signal came out at 1.44 ± 0.156 fold-change vs cycle 0 in the experiment with SALL4 ZFC4 WT (HT-SELEX), 1.37 ± 0.112 fold-change vs cycle 0 in experiment [1] and 1.32 ± 0.0777 fold-change vs cycle 0 in experiment [2].
The matching figures for AATGAC: 1.18 ± 0.09 fold-change vs cycle 0, 1.36 ± 0.06 fold-change vs cycle 0 and 1.3 ± 0.105 fold-change vs cycle 0.
The matching figures for AATTTC: 2.1 ± 0.178 fold-change vs cycle 0, 1.76 ± 0.0861 fold-change vs cycle 0 and 1.64 ± 0.101 fold-change vs cycle 0.
In the same order, the values of AACATT are 1.95 ± 0.0486 fold-change vs cycle 0, 1.96 ± 0.0488 fold-change vs cycle 0 and 1.79 ± 0.136 fold-change vs cycle 0.
As for AAGTTC, the binding signal came to 1.29 ± 0.0532 fold-change vs cycle 0 with SALL4 ZFC4 WT (HT-SELEX), 1.44 ± 0.0457 fold-change vs cycle 0 in experiment [1] and 1.36 ± 0.0438 fold-change vs cycle 0 in experiment [2].
In the same order, the values of GTGTGA are 0.748 ± 0.0198 fold-change vs cycle 0, 0.881 ± 0.0312 fold-change vs cycle 0 and 0.9 ± 0.0278 fold-change vs cycle 0.
In the same order, the values of GATTTA are 1.94 ± 0.0986 fold-change vs cycle 0, 1.84 ± 0.0979 fold-change vs cycle 0 and 1.71 ± 0.128 fold-change vs cycle 0.
The matching figures for GCTTCC: 0.35 ± 0.00821 fold-change vs cycle 0, 0.454 ± 0.0368 fold-change vs cycle 0 and 0.567 ± 0.0502 fold-change vs cycle 0.
ATTCAC: the binding signal with SALL4 ZFC4 WT (HT-SELEX) turned out to be 1.32 ± 0.0734 fold-change vs cycle 0; in experiment [1], 1.45 ± 0.0876 fold-change vs cycle 0; in experiment [2], 1.38 ± 0.121 fold-change vs cycle 0.
The matching figures for AGGTCA: 0.772 ± 0.0359 fold-change vs cycle 0, 0.893 ± 0.023 fold-change vs cycle 0 and 0.972 ± 0.0353 fold-change vs cycle 0.
In the same order, the values of CGGTTC are 0.342 ± 0.0141 fold-change vs cycle 0, 0.423 ± 0.038 fold-change vs cycle 0 and 0.53 ± 0.0844 fold-change vs cycle 0.
In the same order, the values of CAAAAG are 1.03 ± 0.0267 fold-change vs cycle 0, 1.17 ± 0.0219 fold-change vs cycle 0 and 1.153 ± 0.00875 fold-change vs cycle 0.
Consider ATCGAC, for which the results for the binding signal (with SALL4 ZFC4 WT (HT-SELEX); in experiment [1]; in experiment [2]) were 0.576 ± 0.0406 fold-change vs cycle 0, 0.632 ± 0.033 fold-change vs cycle 0 and 0.759 ± 0.0482 fold-change vs cycle 0, respectively.
In the case of AGACGG, the binding signal stood at 0.342 ± 0.0181 fold-change vs cycle 0 with SALL4 ZFC4 WT (HT-SELEX), 0.409 ± 0.00782 fold-change vs cycle 0 in experiment [1] and 0.522 ± 0.0641 fold-change vs cycle 0 in experiment [2].
Take CGGAGA: the values for the binding signal (with SALL4 ZFC4 WT (HT-SELEX); in experiment [1]; in experiment [2]) were 0.359 ± 0.025 fold-change vs cycle 0, 0.45 ± 0.0336 fold-change vs cycle 0 and 0.543 ± 0.0379 fold-change vs cycle 0, respectively.
The matching figures for GACCGA: 0.327 ± 0.0131 fold-change vs cycle 0, 0.4 ± 0.0327 fold-change vs cycle 0 and 0.52 ± 0.0745 fold-change vs cycle 0.
For CTAGAG, the values for the binding signal (with SALL4 ZFC4 WT (HT-SELEX); in experiment [1]; in experiment [2]) were 0.862 ± 0.0503 fold-change vs cycle 0, 1 ± 0.0918 fold-change vs cycle 0 and 1.03 ± 0.068 fold-change vs cycle 0, respectively.
In the same order, the values of AAACTG are 1.1 ± 0.0398 fold-change vs cycle 0, 1.2 ± 0.0458 fold-change vs cycle 0 and 1.17 ± 0.0583 fold-change vs cycle 0.
In the same order, the values of CTTAGA are 1.28 ± 0.0284 fold-change vs cycle 0, 1.45 ± 0.0641 fold-change vs cycle 0 and 1.36 ± 0.0933 fold-change vs cycle 0.
As to AGGTCG, the binding signal with SALL4 ZFC4 WT (HT-SELEX) was 0.312 ± 0.0215 fold-change vs cycle 0; in experiment [1], 0.372 ± 0.0129 fold-change vs cycle 0; in experiment [2], 0.511 ± 0.0677 fold-change vs cycle 0.
The matching figures for AGCTGG: 0.346 ± 0.0084 fold-change vs cycle 0, 0.411 ± 0.0182 fold-change vs cycle 0 and 0.522 ± 0.0592 fold-change vs cycle 0.
The matching figures for CCGTTC: 0.364 ± 0.0226 fold-change vs cycle 0, 0.435 ± 0.0276 fold-change vs cycle 0 and 0.511 ± 0.0586 fold-change vs cycle 0.
As to GACGTC, the figures for the binding signal (in the experiment with SALL4 ZFC4 WT (HT-SELEX); in experiment [1]; in experiment [2]) were 0.306 ± 0.00649 fold-change vs cycle 0, 0.386 ± 0.024 fold-change vs cycle 0 and 0.522 ± 0.0468 fold-change vs cycle 0, respectively.
In the same order, the values of CCAAGC are 0.327 ± 0.034 fold-change vs cycle 0, 0.384 ± 0.0115 fold-change vs cycle 0 and 0.516 ± 0.0505 fold-change vs cycle 0.
The matching figures for ATTGCC: 0.502 ± 0.0233 fold-change vs cycle 0, 0.566 ± 0.0263 fold-change vs cycle 0 and 0.699 ± 0.0539 fold-change vs cycle 0.
In the same order, the values of CTCCGA are 0.382 ± 0.00698 fold-change vs cycle 0, 0.433 ± 0.0122 fold-change vs cycle 0 and 0.589 ± 0.0734 fold-change vs cycle 0.
Regarding AGAGTC, the binding signal was 0.786 ± 0.0201 fold-change vs cycle 0 with SALL4 ZFC4 WT (HT-SELEX), 0.925 ± 0.0489 fold-change vs cycle 0 in experiment [1] and 0.995 ± 0.0509 fold-change vs cycle 0 in experiment [2].
In the same order, the values of AGCAAA are 0.996 ± 0.0354 fold-change vs cycle 0, 1.04 ± 0.0692 fold-change vs cycle 0 and 1.07 ± 0.0335 fold-change vs cycle 0.
For CACTTA, the binding signal in the experiment with SALL4 ZFC4 WT (HT-SELEX) amounted to 1.34 ± 0.0677 fold-change vs cycle 0; in experiment [1] it was 1.46 ± 0.0563 fold-change vs cycle 0; in experiment [2], 1.38 ± 0.0979 fold-change vs cycle 0.
On to CCAACC, for which the binding signal came out at 0.393 ± 0.0262 fold-change vs cycle 0 with SALL4 ZFC4 WT (HT-SELEX), 0.466 ± 0.0254 fold-change vs cycle 0 in experiment [1] and 0.565 ± 0.0588 fold-change vs cycle 0 in experiment [2].
